Experimental data: the supplement of paper PMC8728848
This is one part of a sample in which the strongest signals are shown more often than they occur.

What was measured:
Experiment in all cases: glycan array binding signal (z-score within array); higher = stronger binding
Details in all cases: glycan notation: IUPAC condensed, linker removed
[1] = target: Fuc(a1-2)Gal(b1-3)GlcNAc(b1-3)[Fuc(a1-2)Gal(b1-3)GlcNAc(b1-6)]GalNAc
Method in brief: (§1)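 The Consortium for Functional Glycomics database supplied 3228 glycan arrays, of which those lacking an available protein sequence were dropped. The binding signal, a within-array Z-score, was averaged across arrays of the same protein sequence and across linkers. Negative scores can be read as non-binding.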

[2] = target: Fuc(a1-2)Gal(b1-3)GlcNAc(b1-3)[Neu5Ac(a2-6)Gal(b1-4)GlcNAc(b1-6)]Gal(b1-4)Glc
Method in brief: as §1

[3] = target: Fuc(a1-2)[Gal(a1-3)]Gal(b1-4)GlcNAc
Method in brief: as §1

[4] = target: Fuc(a1-2)[Gal(a1-3)]Gal(b1-4)GlcNAc(b1-2)Man
Method in brief: as §1

[5] = target: Fuc(a1-3)[Gal(b1-4)]GlcNAc(b1-2)Man
Method in brief: as §1

Gal(a1-3)Gal(b1-3)GlcNAc = target: Gal(a1-3)Gal(b1-3)GlcNAc
Method in brief: as §1

[6] = target: Gal(a1-3)Gal(b1-4)GlcNAc(b1-2)Man(a1-3)[Gal(a1-3)Gal(b1-4)GlcNAc(b1-2)Man(a1-6)]Man(b1-4)GlcNAc(b1-4)GlcNAc
Method in brief: as §1

[7] = target: Gal(a1-3)Gal(b1-4)[Fuc(a1-3)]GlcNAc(b1-2)Man(a1-3)[Gal(a1-3)Gal(b1-4)[Fuc(a1-3)]GlcNAc(b1-2)Man(a1-6)]Man(b1-4)GlcNAc(b1-4)GlcNAc
Method in brief: as §1

Gal(a1-6)Glc = target: Gal(a1-6)Glc
Method in brief: as §1

[8] = target: Gal(b1-3)GalNAc(b1-3)Gal(a1-4)Gal(b1-4)Glc
Method in brief: as §1

[9] = target: Gal(b1-3)GlcNAc(b1-3)Gal(b1-3)GlcNAc
Method in brief: as §1

[10] = target: Gal(b1-3)GlcNAc(b1-6)GalNAc
Method in brief: as §1

[11] = target: Gal(b1-3)GlcNAc(b1-6)[Gal(b1-3)]GalNAc
Method in brief: as §1

[12] = target: Gal(b1-4)GlcNAc(b1-2)Man(a1-3)[Gal(b1-4)GlcNAc(b1-2)Man(a1-6)]Man(b1-4)GlcNAc(b1-4)GlcNAc
Method in brief: as §1

[13] = target: Gal(b1-4)GlcNAc(b1-2)Man(a1-3)[Gal(b1-4)GlcNAc(b1-2)Man(a1-6)][Gal(b1-4)GlcNAc(b1-4)]Man(b1-4)GlcNAc(b1-4)[Fuc(a1-6)]GlcNAc
Method in brief: as §1

[14] = target: Gal(b1-4)GlcNAc(b1-2)Man(a1-3)[Man(a1-6)]Man(b1-4)GlcNAc(b1-4)GlcNAc
Method in brief: as §1

[15] = target: Gal(b1-4)GlcNAc(b1-2)Man(a1-6)[Man(a1-3)]Man(b1-4)GlcNAc(b1-4)GlcNAc
Method in brief: as §1

[16] = target: Gal(b1-4)GlcNAc(b1-2)[Gal(b1-4)GlcNAc(b1-6)]Man(a1-6)[GlcNAc(b1-4)][Gal(b1-4)GlcNAc(b1-2)[Gal(b1-4)GlcNAc(b1-4)]Man(a1-3)]Man(b1-4)GlcNAc(b1-4)[Fuc(a1-6)]GlcNAc
Method in brief: as §1

[17] = target: Gal(b1-4)GlcNAc(b1-3)Gal(b1-4)GlcNAc(b1-2)Man(a1-3)[Gal(b1-4)GlcNAc(b1-3)Gal(b1-4)GlcNAc(b1-2)Man(a1-6)]Man(b1-4)GlcNAc(b1-4)GlcNAc
Method in brief: as §1

[18] = target: Gal(b1-4)GlcNAc(b1-3)Gal(b1-4)GlcNAc(b1-2)[Gal(b1-4)GlcNAc(b1-3)Gal(b1-4)GlcNAc(b1-6)]Man(a1-6)[Gal(b1-4)GlcNAc(b1-3)Gal(b1-4)GlcNAc(b1-2)Man(a1-3)]Man(b1-4)GlcNAc(b1-4)GlcNAc
Method in brief: as §1

[19] = target: Gal(b1-4)GlcNAc(b1-3)Gal(b1-4)[Fuc(a1-3)]GlcNAc(b1-3)Gal(b1-4)[Fuc(a1-3)]GlcNAc
Method in brief: as §1

[20] = target: Gal(b1-4)GlcNAc(b1-3)[Gal(b1-4)GlcNAc(b1-6)]GalNAc
Method in brief: as §1

[21] = target: Gal(b1-4)GlcNAc(b1-6)[Gal(b1-4)GlcNAc(b1-3)]GalNAc
Method in brief: as §1

GalNAc(b1-3)GalNAc = target: GalNAc(b1-3)GalNAc
Method in brief: as §1

GalNAc(b1-4)Gal(b1-4)Glc = target: GalNAc(b1-4)Gal(b1-4)Glc
Method in brief: as §1

[22] = target: Glc(a1-4)Glc(a1-4)Glc(a1-4)Glc
Method in brief: as §1

Glc(b1-4)Glc = target: Glc(b1-4)Glc
Method in brief: as §1

GlcA(b1-3)Gal = target: GlcA(b1-3)Gal
Method in brief: as §1

[23] = target: GlcNAc(a1-4)Gal(b1-3)GlcNAc
Method in brief: as §1

[24] = target: GlcNAc(b1-2)[GlcNAc(b1-4)]Man(a1-3)[GlcNAc(b1-2)Man(a1-6)]Man(b1-4)GlcNAc(b1-4)GlcNAc
Method in brief: as §1

[25] = target: GlcNAc(b1-3)[GlcNAc(b1-6)]GalNAc
Method in brief: as §1

[26] = target: GlcNAc(b1-4)GlcNAc(b1-4)GlcNAc
Method in brief: as §1

[27] = target: GlcNAc(b1-4)[GlcNAc(b1-6)]GalNAc
Method in brief: as §1

[28] = target: Man(a1-2)Man(a1-2)Man(a1-3)Man
Method in brief: as §1

[29] = target: Man(a1-2)Man(a1-3)[Man(a1-2)Man(a1-6)]Man(a1-6)[Man(a1-2)Man(a1-2)Man(a1-3)]Man(b1-4)GlcNAc(b1-4)GlcNAc
Method in brief: as §1

[30] = target: Man(a1-2)Man(a1-3)[Man(a1-6)]Man(a1-6)[Man(a1-2)Man(a1-3)]Man(b1-4)GlcNAc(b1-4)GlcNAc
Method in brief: as §1

[31] = target: Man(a1-2)Man(a1-6)[Man(a1-3)]Man(a1-6)[Man(a1-2)Man(a1-2)Man(a1-3)]Man(b1-4)GlcNAc(b1-4)GlcNAc
Method in brief: as §1

Man(a1-3)[Man(a1-6)]Man = target: Man(a1-3)[Man(a1-6)]Man
Method in brief: as §1

[32] = target: Man(a1-3)[Man(a1-6)]Man(a1-6)[Man(a1-2)Man(a1-3)]Man(b1-4)GlcNAc(b1-4)GlcNAc
Method in brief: as §1

[33] = target: Man(a1-3)[Man(a1-6)]Man(a1-6)[Man(a1-3)]Man
Method in brief: as §1

[34] = target: Man(a1-3)[Man(a1-6)]Man(a1-6)[Man(a1-3)]Man(b1-4)GlcNAc(b1-4)GlcNAc
Method in brief: as §1

[35] = target: Man(a1-3)[Man(a1-6)]Man(b1-4)GlcNAc(b1-4)GlcNAc
Method in brief: as §1

[36] = target: Man(a1-3)[Man(a1-6)]Man(b1-4)GlcNAc(b1-4)[Fuc(a1-6)]GlcNAc
Method in brief: as §1

Man(b1-4)GlcNAc = target: Man(b1-4)GlcNAc
Method in brief: as §1

[37] = target: Neu5Ac(a2-3)Gal(b1-3)GlcNAc(b1-2)Man
Method in brief: as §1

[38] = target: Neu5Ac(a2-3)Gal(b1-3)GlcNAc(b1-3)Gal(b1-4)GlcNAc
Method in brief: as §1

[39] = target: Neu5Ac(a2-3)Gal(b1-3)GlcNAc(b1-3)GalNAc
Method in brief: as §1

[40] = target: Neu5Ac(a2-3)Gal(b1-3)GlcNAc6S
Method in brief: as §1

[41] = target: Neu5Ac(a2-3)Gal(b1-4)GlcNAc
Method in brief: as §1

[42] = target: Neu5Ac(a2-3)Gal(b1-4)GlcNAc(b1-3)Gal(b1-4)GlcNAc(b1-3)Gal(b1-4)GlcNAc
Method in brief: as §1

[43] = target: Neu5Ac(a2-3)Gal(b1-4)[Fuc(a1-3)]GlcNAc(b1-3)Gal
Method in brief: as §1

[44] = target: Neu5Ac(a2-3)Gal6S(b1-4)[Fuc(a1-3)]GlcNAc
Method in brief: as §1

[45] = target: Neu5Ac(a2-6)Gal(b1-3)GlcNAc(b1-3)[Gal(b1-4)GlcNAc(b1-6)]Gal(b1-4)Glc
Method in brief: as §1

[46] = target: Neu5Ac(a2-6)Gal(b1-4)GlcNAc(b1-2)Man(a1-6)[Man(a1-3)]Man(b1-4)GlcNAc(b1-4)GlcNAc
Method in brief: as §1

[47] = target: Neu5Ac(a2-8)Neu5Ac(a2-8)Neu5Ac
Method in brief: as §1

[48] = target: Neu5Ac(b2-6)Gal(b1-4)GlcNAc
Method in brief: as §1

[49] = target: Neu5Gc(a2-8)Neu5Gc(a2-3)Gal(b1-4)GlcNAc(b1-3)Gal(b1-4)GlcNAc
Method in brief: as §1

B1: NPA (Narcissus pseudonarcissus), C0HM45 (protein)
chain: DNILYSGETLSPGEFLNNGRYVFIMQEDCNLVLYDVDKPIWATNTGGLDRRCHLSMQSDGNLVVYSPRNNPIWASNTGGENGNYVCVLQKDRNVVIYGTARWATGTNIH
- glycan array binding signal (z-score) [1]: -0.124
- glycan array binding signal (z-score) [2]: -0.142
- glycan array binding signal (z-score) [3]: -0.152
- glycan array binding signal (z-score) [4]: -0.132
- glycan array binding signal (z-score) [5]: -0.131
- glycan array binding signal (z-score) (Gal(a1-3)Gal(b1-3)GlcNAc): -0.133
- glycan array binding signal (z-score) [6]: 2.1
- glycan array binding signal (z-score) [7]: -0.056
- glycan array binding signal (z-score) (Gal(a1-6)Glc): -0.147
- glycan array binding signal (z-score) [8]: -0.135
- glycan array binding signal (z-score) [9]: -0.148
- glycan array binding signal (z-score) [10]: -0.144
- glycan array binding signal (z-score) [11]: -0.051
- glycan array binding signal (z-score) [12]: 0.602
- glycan array binding signal (z-score) [13]: -0.143
- glycan array binding signal (z-score) [14]: 1.71
- glycan array binding signal (z-score) [15]: 3.12
- glycan array binding signal (z-score) [16]: -0.141
- glycan array binding signal (z-score) [17]: 0.034
- glycan array binding signal (z-score) [18]: -0.104
- glycan array binding signal (z-score) [19]: -0.144
- glycan array binding signal (z-score) [20]: -0.201
- glycan array binding signal (z-score) [21]: -0.141
- glycan array binding signal (z-score) (GalNAc(b1-3)GalNAc): -0.153
- glycan array binding signal (z-score) (GalNAc(b1-4)Gal(b1-4)Glc): -0.129
- glycan array binding signal (z-score) [22]: -0.139
- glycan array binding signal (z-score) (Glc(b1-4)Glc): -0.152
- glycan array binding signal (z-score) (GlcA(b1-3)Gal): -0.148
- glycan array binding signal (z-score) [23]: -0.152
- glycan array binding signal (z-score) [24]: -0.076
- glycan array binding signal (z-score) [25]: -0.147
- glycan array binding signal (z-score) [26]: -0.122
- glycan array binding signal (z-score) [27]: -0.146
- glycan array binding signal (z-score) [28]: 0.268
- glycan array binding signal (z-score) [29]: 0.144
- glycan array binding signal (z-score) [30]: 2.38
- glycan array binding signal (z-score) [31]: 1.83
- glycan array binding signal (z-score) (Man(a1-3)[Man(a1-6)]Man): 5.21
- glycan array binding signal (z-score) [32]: 5.6
- glycan array binding signal (z-score) [33]: 2.47
- glycan array binding signal (z-score) [34]: 5.37
- glycan array binding signal (z-score) [35]: 10.1
- glycan array binding signal (z-score) [36]: 5.34
- glycan array binding signal (z-score) (Man(b1-4)GlcNAc): -0.151
- glycan array binding signal (z-score) [37]: -0.122
- glycan array binding signal (z-score) [38]: -0.153
- glycan array binding signal (z-score) [39]: -0.14
- glycan array binding signal (z-score) [40]: -0.124
- glycan array binding signal (z-score) [41]: -0.154
- glycan array binding signal (z-score) [42]: -0.151
- glycan array binding signal (z-score) [43]: -0.162
- glycan array binding signal (z-score) [44]: -0.158
- glycan array binding signal (z-score) [45]: -0.144
- glycan array binding signal (z-score) [46]: 3.41
- glycan array binding signal (z-score) [47]: -0.156
- glycan array binding signal (z-score) [48]: -0.154
- glycan array binding signal (z-score) [49]: -0.146
